Screening results as filed in PubChem.
Mtb hypoxia rep – reduces hypoxia-regulated biosensor signal in M. tuberculosis | M. tuberculosis hypoxia-regulated fluorescent reporter, fluorescence | fluorescence inhibition, % (no concentration beside the values) | 300,000 compounds, 0.1% hits | AID 1159583; in the data active = fluorescence inhibition mostly above about 23%, no sharp cut-off; inactive = mostly below about 17%
VHR inh abs – DUSP3 (human) phosphatase inhibition | inhibition, % at 13.3 µM | recombinant VHR phosphatase, pNPP absorbance | P51452 | 290,000 compounds, 0.52% hits; in the data active = inhibition above about 50%
Target sequence (P51452 whole entry, looked up): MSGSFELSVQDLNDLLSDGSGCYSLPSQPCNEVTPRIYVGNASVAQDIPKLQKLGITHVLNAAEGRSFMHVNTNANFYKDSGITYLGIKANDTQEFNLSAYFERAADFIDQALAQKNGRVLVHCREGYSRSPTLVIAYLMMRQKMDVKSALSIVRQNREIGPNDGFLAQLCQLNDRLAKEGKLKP
ugtP null kill – growth inhibition of S. aureus ugtP deletion strain; S. aureus RN4220 ugtP deletion, OD600 growth, 16 h; growth inhibition, % (test concentration not listed); 330,000 compounds, 0.54% hits; AID 1259309; in the data active = growth inhibition above about 68%;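 note: plate controls were untreated wells for no effect and antibiotic for full effect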
PfHsp40 rescue – compounds rescuing yeast from Plasmodium falciparum HSP40 toxicity. AID 504582. growth rescue, % at 12.5 µM. S. cerevisiae expressing PfHsp40, growth rescue, ATP luminescence. 340,000 compounds, 0.68% hits; in the data active = growth rescue above about 28%, passing the limit was not always enough;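 note: yeast W303a lacking pdr1 and pdr3 grown in galactose medium; growth measured after three days at 30 °C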
SSB-PriA inh – inhibitors of Klebsiella pneumoniae PriA binding to SSB C-terminal tail | 430,000 compounds, 0.6% hits | AlphaScreen SSBct-PriA binding, biotinylated peptide | inhibition, % at 33 µM; in the data active = inhibition mostly above about 37%, no sharp cut-off; inactive = mostly below about 20%;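 note: plate controls were negative control peptide for no effect and reference peptide for full effect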
RN4220 kill – kills Staphylococcus aureus RN4220; inhibition, % (test concentration not listed); 330,000 compounds, 0.33% hits; S. aureus RN4220 growth, OD600, 16 h; AID 1259311; in the data active = inhibition above about 85%;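 note: plate controls were untreated cells for no effect and reference antibiotic for full effect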
The depositor's hits bear a star. Sampled rows, rich in hits. Any-hit rate of the full collection: about 1.8%.

What do the screens show for `CC(=O)Nc1ccc(SCCCC(=O)Nc2nc3ccccc3s2)nn1`?
SSB-PriA inh: 5.0

Results for Cc1ccc(C(=O)OCc2nnc(-c3ccc(Br)cc3)o2)cc1 ?
Mtb hypoxia rep: 8.4; VHR inh abs: 8.3; ugtP null kill: 8.0; PfHsp40 rescue: 27.0*; SSB-PriA inh: -15.7; RN4220 kill: 6.1

How did O=C(NCCSc1ncc(-c2ccccc2)[nH]1)C(=O)Nc1ccccc1[N+](=O)[O-] do in these assays?
SSB-PriA inh: 42.0*

What do the screens show for `CCCN1CCCc2cc(CCNC(=O)c3cccs3)ccc21`?
SSB-PriA inh: 63.0*

Results for CC1(C)C(=S)N(Cc2ccccc2)c2ccccc21 ?
Mtb hypoxia rep: 14.9; VHR inh abs: -16.1; ugtP null kill: 86.0*; PfHsp40 rescue: -1.2; SSB-PriA inh: -36.0; RN4220 kill: -3.8

How did Cc1cc(C(=O)NC2CCC(Oc3cnccn3)CC2)no1 (stereo unspecified) do in these assays?
SSB-PriA inh: -18.0

Results for Cc1noc(-c2cccnc2N2CCC(NC(=O)c3ccc(Cl)s3)C2)n1 (stereo unspecified) ?
SSB-PriA inh: 4.0

How did Cc1noc(/C=C/c2ccco2)c1S(=O)(=O)N1CCC(C(=O)N(C)Cc2ccccc2)CC1 do in these assays?
Mtb hypoxia rep: -9.5; VHR inh abs: 25.9; ugtP null kill: -2.8; PfHsp40 rescue: -0.3; SSB-PriA inh: -3.0; RN4220 kill: -6.6

How did C=CCn1c(SCC(=O)c2ccc(OC)c(OC)c2)nc2scc(-c3ccc(C)o3)c2c1=O do in these assays?
SSB-PriA inh: 1.0

What do the screens show for `N#Cc1nc(-c2ccc(Cl)cc2)oc1NCCc1ccccn1`?
Mtb hypoxia rep: 9.0; VHR inh abs: 2.6; ugtP null kill: 7.1; PfHsp40 rescue: 67.5*; SSB-PriA inh: -6.4; RN4220 kill: -4.7

What do the screens show for `Cc1cccc(C)c1OCC(=O)NNC(=S)NC(=O)C1CC1`?
Mtb hypoxia rep: -0.3; VHR inh abs: 14.5; ugtP null kill: 34.1; PfHsp40 rescue: 83.1*; SSB-PriA inh: -0.9; RN4220 kill: 62.4

What do the screens show for `CCCCCC(=O)NC(=S)Nc1ccc(NC(=O)c2ccco2)cc1`?
VHR inh abs: 8.2; ugtP null kill: 88.4*; PfHsp40 rescue: -0.2; SSB-PriA inh: 0.6; RN4220 kill: 2.2

What do the screens show for `COc1cc(NC(=O)CN2C(=O)NC(c3ccccc3)(c3ccccc3)C2=O)cc(OC)c1`?
VHR inh abs: 48.4; PfHsp40 rescue: -0.3; SSB-PriA inh: 44.5*

How did COc1ccc(CN(C)C(=O)COC(=O)c2ccc(-c3ccccc3)cc2)c(OC)c1OC do in these assays?
Mtb hypoxia rep: 11.2; ugtP null kill: 12.1; PfHsp40 rescue: 67.6*; SSB-PriA inh: -4.0; RN4220 kill: 10.0

Results for Cc1cccc(C(=O)NN=C2CS(=O)(=O)N(C)c3ccsc32)c1 ?
Mtb hypoxia rep: -4.3; ugtP null kill: 1.9; SSB-PriA inh: -0.2; RN4220 kill: 3.0

How did CCC(C)NC(=O)Nc1ccccc1C (stereo unspecified) do in these assays?
Mtb hypoxia rep: -3.7; VHR inh abs: 51.6*; ugtP null kill: 4.4; PfHsp40 rescue: 0.3; SSB-PriA inh: -1.3; RN4220 kill: 14.1

Results for CC1(C)Cc2c(cnn2-c2ccc(F)cc2)C(NC(=O)CCC(F)(F)F)C1 (stereo unspecified) ?
Mtb hypoxia rep: 12.1; VHR inh abs: 59.1*; ugtP null kill: 5.6; PfHsp40 rescue: 0.1; SSB-PriA inh: -4.3; RN4220 kill: 4.4

Results for COc1ccccc1Nc1c2c(nc3ccc(N)cc13)CCCC2 ?
Mtb hypoxia rep: 1.0; VHR inh abs: -7.7; ugtP null kill: 10.9; PfHsp40 rescue: -0.7; SSB-PriA inh: 53.2*; RN4220 kill: 3.7

What do the screens show for `CSc1sc(-c2ccccc2)c2[n+]1CC(=O)N2`?
SSB-PriA inh: -9.0

What do the screens show for `CCc1ccc(S(=O)(=O)NCCN2CCN(c3ccc(F)cc3)CC2)s1`?
SSB-PriA inh: -7.0

Results for COc1ccc(Nc2ccc(S(=O)(=O)N3CCCCC3)cc2[N+](=O)[O-])cc1 ?
VHR inh abs: 3.4; PfHsp40 rescue: 2.2; SSB-PriA inh: 28.6

How did C#CCOCCOCCOCCNc1nc(N2CCN(C(=O)CCCCCCCCCCNC(=O)[C@H]([C@@H](C)CC)n3cc(CCCCCN)nn3)CC2)nc(N2CCN(C(=O)CCCCCCCCCCNC(=O)[C@H]([C@@H](C)CC)n3cc(CCCCN=C(N)N)nn3)CC2)n1 do in these assays?
PfHsp40 rescue: 69.0*
